In PubChem BioAssay (NCATS):
Records with an inconclusive call do not appear. A call without a number means that no potency is given here. Values without a mark were called inactive. Active and inactive are the calls of the source. Calls come from the whole dose curve; as a rule, active = well fitted curve in the direction sought with a large enough effect; inconclusive = small, poorly fitted or top-dose-only effect, or another doubt; inactive = no such curve, though single readings can be large; an effect the other way counts as inactive or inconclusive.

How the values were obtained:
HaCat = assay: Cytotoxic Profiling of Annotated Libraries Using Quantitative High-Throughput Screening (AID 1296008); settings: Five cell lines viability, CellTiter-Glo ATP luminescence, 48-72 h; max response: hits give low values; note: nearly all actives have a fitted effect of over 60% in size; note: potency is the fitted concentration of half-maximal effect
Outline: (§1)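 Cytotoxicity was measured as CellTiter-Glo ATP luminescence, read after 10 min at room temperature. Compound treatment of the cells lasted 48 or 72 hr at 37 degrees Celsius in a qHTS format.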

KB-3-1 = assay: as above; settings: Five cell lines viability, CellTiter-Glo ATP luminescence, 48-72 h; max response: hits give low values
Outline: as §1

C33A = assay: Primary qHTS to identify gynecologic anti-cancer compounds using libraries of approved drugs and bioactive compounds (AID 1345084); settings: Gynecologic cancer cell panel viability, ATPlite luminescence, 48 h; series mostly up to 57.5 µM; note: nearly all actives have a fitted effect of over 55% in size; note: potency is the fitted concentration of half-maximal effect
Outline: (§2)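 Cells, 1,000 per well, plated 16 h, then exposed 48 h at 37 C to compounds. Viability by ATPlite luminescence after 15 min at room temperature.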

CAOV3 = assay: as above; settings: Gynecologic cancer cell panel viability, ATPlite luminescence, 48 h; series mostly up to 57.5 µM
Outline: as §2

CASKI = assay: as above; settings: Gynecologic cancer cell panel viability, ATPlite luminescence, 48 h; series mostly up to 57.5 µM
Outline: as §2

Es-2 = assay: as above; settings: Gynecologic cancer cell panel viability, ATPlite luminescence, 48 h; series mostly up to 57.5 µM
Outline: as §2

HeLa = assay: as above; settings: Gynecologic cancer cell panel viability, ATPlite luminescence, 48 h; series mostly up to 57.5 µM
Outline: as §2

Hek293T [1] = assay: as above; settings: Gynecologic cancer cell panel viability, ATPlite luminescence, 48 h, control line for the selectivity index; series mostly up to 57.5 µM
Outline: as §2

JEG-3 = assay: as above; settings: Gynecologic cancer cell panel viability, ATPlite luminescence, 48 h; series mostly up to 57.5 µM
Outline: as §2

OV90 = assay: as above; settings: Gynecologic cancer cell panel viability, ATPlite luminescence, 48 h; series mostly up to 57.5 µM
Outline: as §2

HEK293T [2] = assay: qHTS assay to identify novel small-molecules to repurpose for Merkel cell carcinoma treatment (AID 1296009); settings: MCC and control cell lines, CellTiter-Glo viability, 72 h; at 44.8 µM (top of the series) unless noted; note: nearly all actives have a fitted effect of over 60% in size
Outline: (§3)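 Cell viability measured by CellTiter-Glo following 72 hr compound treatment at 37 degree celsius, with NPC and MIPE libraries tested in 8- and 11-point concentration series.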

MCC-26 = assay: as above; settings: MCC and control cell lines, CellTiter-Glo viability, 72 h; series mostly up to 46 µM
Outline: as §3

SMILES | max response (HaCat) [%] | outcome (KB-3-1) | Potency (C33A) | Potency (CAOV3) | Potency (CASKI) | Potency (Es-2) | Potency (HeLa) | Potency (Hek293T [1]) | Potency (JEG-3) | Potency (OV90) | max response (KB-3-1) [%] | outcome (HEK293T [2]) | outcome (MCC-26) | Potency (HaCat) | Potency (KB-3-1)
CCOc1cc(C)c(Cl)cc1S(=O)(=O)n1cnc2ccccc21 | -29.2 | inactive | inactive | inactive | inactive | inactive | inactive | inactive | inactive | inactive |  |  |  |  | 
CC1CCCCN1S(=O)(=O)c1ccc(N2CCCC2=O)cc1 (stereo unspecified) | -10.9 |  | inactive | inactive | inactive | inactive | inactive | inactive | inactive | inactive | -2.83 | inactive |  |  | 
Cc1csc(NC(=O)c2ccc(COc3cccc(Cl)c3)o2)n1 | 2.26 |  | inactive | inactive | inactive | inactive | inactive | inactive | inactive | inactive | -1.89 |  |  |  | 
COc1nc2sc(C(=O)NC3CC3)c(N)c2c(C)c1Cl | -34.1 | inactive | inactive | inactive | inactive | inactive | inactive | inactive | inactive | inactive |  |  |  |  | 
Cn1cc(-c2ccc3nnc(Sc4ccc5nn(C)cc5c4)n3n2)cn1 | -20.1 | inactive | inactive | inactive | inactive | inactive | inactive | inactive | inactive | inactive |  | inactive |  |  | 
Nc1ccccc1N | 3.79 |  | 10 µM (active) | 5.62 µM (active) | 7.94 µM (active) | 11.2 µM (active) | 12.6 µM (active) | 7.94 µM (active) |  | 10 µM (active) | -4.37 |  | inactive |  | 
CCCC(=O)NCCc1csc(-c2ccc(Cl)cc2)n1 | -70.2 |  | inactive | inactive | inactive | inactive | inactive | inactive | inactive | inactive | -24.2 |  |  |  | 
O=C(O)[C@@H]1C[C@H]2C[C@@H](CCc3nn[nH]n3)CC[C@H]2CN1 | 2.14 | inactive |  |  | inactive | inactive | inactive | inactive | inactive | inactive |  |  |  |  | 
CC(=O)SCC(=O)c1ccc(NS(=O)(=O)c2ccc(OCCCN(C)C)cc2)nc1 |  |  |  | inactive |  | 14.1 µM (active) | 10 µM (active) |  | 15.8 µM (active) |  |  |  |  | 14.6 µM (active) | 8.2 µM (active)
CCC(Nc1ncnc2nc[nH]c12)c1nc2cccc(F)c2c(=O)n1-c1ccccc1 (stereo unspecified) | -6.65 | inactive | inactive |  | inactive | inactive | inactive | inactive | inactive | inactive |  |  |  |  | 
CCOc1cc(C(=O)N2CCC(N3CCN(C)CC3)CC2)ccc1Nc1ncc2c(n1)N(C1CCCC1)c1ccccc1C(=O)N2C | -1.5 |  | inactive | 31.6 µM (active) | inactive | inactive | inactive | inactive |  | inactive |  |  |  |  | 23.1 µM (active)
CNS(=O)(=O)c1ccccc1Nc1nc(Nc2ccc(N3CCN(C)CC3)cc2OC)ncc1Cl |  |  |  |  | 7.08 µM (active) | 12.6 µM (active) | 2 µM (active) | 12.6 µM (active) |  |  |  |  |  | 2.59 µM (active) | 0.92 µM (active)
Cc1noc(-c2ccc(-c3ccc(CC(=O)O)cc3)cc2)c1NC(=O)O[C@H](C)c1ccccc1 | -1.06 |  | inactive | inactive | inactive | inactive | inactive | inactive | inactive | inactive | 0.957 |  |  |  | 
CC(=O)c1cc(C(=O)N[C@@H](C)Cn2ccc(-c3ccc(C#N)c(Cl)c3)n2)[nH]n1 | -24.9 |  |  | inactive | inactive | inactive | inactive |  | inactive |  | -26.1 |  |  |  | 
O=C(O)c1cc2cccc([N+](=O)[O-])c2[nH]1 | -11.1 |  |  | inactive | inactive | inactive | inactive | inactive | inactive | inactive | 5.58 |  |  |  | 
CNCc1ccc(-c2cc(-c3nc(-c4ccc(S(=O)(=O)C(C)C)cc4)cnc3N)on2)cc1 | -11.6 |  | inactive | 14.1 µM (active) |  | 8.91 µM (active) |  |  | inactive |  |  |  |  |  | 1.3 µM (active)
COc1ccc(C(=O)Nc2ncc(-c3ccc(C(=O)O)cc3)s2)cc1 |  |  |  | 6.31 µM (active) | 17.8 µM (active) | 31.6 µM (active) | 7.08 µM (active) |  | 15.8 µM (active) | 10 µM (active) |  |  |  | 5.8 µM (active) | 2.91 µM (active)
CC(=O)N1CCN(C(=O)Cc2ccc(Nc3ncc(F)c(Nc4ccc(C(=O)Nc5ccccc5Cl)cc4)n3)cc2)CC1 |  |  |  | 31.6 µM (active) |  |  | 7.94 µM (active) |  | inactive | inactive |  |  |  | 4.11 µM (active) | 5.17 µM (active)
